Assay [1] can be described thus: qHTS for Inhibitors of the Functional Ribonucleoprotein Complex (vRNP) of Lassa (LASV) Arenavirus: LASV Primary Screen - GLuc reporter signal (AID 1347082; calls by dose curve; tested in HEK293 reporter line; also: nearly all actives have a fitted effect of over 60% in size).
A short description of assay [2]: qHTS for Inhibitors of the Functional Ribonucleoprotein Complex (vRNP) of Lassa (LASV) Arenavirus: Viability assay - alamar blue signal for LASV Primary Screen (AID 1347083; calls by dose curve; tested in HEK293 reporter line; also: nearly all actives have a fitted effect of over 80% in size). A general note: In qHTS, concentration-response curves come from the screen itself.
Assay [3] can be described thus: qHTS for Inhibitors of the Functional Ribonucleoprotein Complex (vRNP) of Lymphocytic Choriomeningitis Arenaviruses (LCMV): Viability assay - alamar blue signal for LCMV Primary Screen (AID 1347085; calls by dose curve; tested in HEK293 reporter line; also: nearly all actives have a fitted effect of over 80% in size).
Assay [4] concerns the target Nucleoprotein (Lymphocytic choriomeningitis virus (strain Armstrong)) (UniProt P09992). The assay is described as follows: qHTS for Inhibitors of the Functional Ribonucleoprotein Complex (vRNP) of Lymphocytic Choriomeningitis Arenaviruses (LCMV): LCMV Primary Screen - GLuc reporter signal (AID 1347086). Also: nearly all actives have a fitted effect of over 70% in size.

Records with an inconclusive call do not appear. A number with no mark means an inactive call. Calls of active or inactive are those of the source. Unless noted, calls follow the shape of the full dose curve.
Potency is read from the fitted curve at half-maximal effect.

Chain of Nucleoprotein (Lymphocytic choriomeningitis virus (strain Armstrong)) (P09992 whole entry, looked up): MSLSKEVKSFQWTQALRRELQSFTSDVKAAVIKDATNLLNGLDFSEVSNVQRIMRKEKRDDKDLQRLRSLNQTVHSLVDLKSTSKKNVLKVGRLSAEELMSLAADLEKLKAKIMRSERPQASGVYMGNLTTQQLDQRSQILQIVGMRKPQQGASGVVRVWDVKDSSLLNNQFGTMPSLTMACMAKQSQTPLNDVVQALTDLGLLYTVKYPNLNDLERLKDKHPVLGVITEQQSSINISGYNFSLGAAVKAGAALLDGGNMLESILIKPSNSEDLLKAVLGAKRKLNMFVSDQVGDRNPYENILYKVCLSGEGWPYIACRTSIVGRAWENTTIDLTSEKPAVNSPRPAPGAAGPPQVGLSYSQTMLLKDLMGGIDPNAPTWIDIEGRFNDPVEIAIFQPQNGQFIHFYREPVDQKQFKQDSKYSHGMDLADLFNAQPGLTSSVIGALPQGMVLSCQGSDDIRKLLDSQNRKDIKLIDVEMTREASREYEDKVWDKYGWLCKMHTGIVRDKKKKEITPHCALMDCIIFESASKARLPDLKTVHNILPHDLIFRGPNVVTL

`C[C@@H]1CC2OC(=O)[C@@]3(C)C(=O)CC[C@@](C)(C23)[C@@]1(O)CCc1ccoc1` (stereo not given in full): the Potency result in assay [1], in assay [2], in assay [3] and in assay [4] was “inactive” throughout.

Regarding `CC(C)=CCc1c(O)cc2c(c1O)C(=O)CC(c1ccccc1)O2` (stereo not given), the Potency entry in assay [1], in assay [2], in assay [3] and in assay [4] was “inactive” throughout.

Turning to `COC(=O)Nc1ccc(C)c(NC(=O)OC)c1`, the Potency result in assay [1], in assay [2], in assay [3] and in assay [4] was “inactive” throughout.

As to `CC1CCC2C(C)C3C(CC4[C@@H]5CC=C6C[C@@H](O)CC[C@]6(C)C5CC[C@]34C)N2C1` (stereo not given in full), the Potency result in assay [1], in assay [2], in assay [3] and in assay [4] was “inactive” throughout.

Take `CCCCC/C=C\C=C\C(=O)OCC`: the Potency result in assay [1], in assay [2], in assay [3] and in assay [4] was “inactive” in each case.

In the case of `CS[C@H]1SC[C@@H]2C(=O)N(C)[C@H](C(C)C)C(=O)OC[C@H](NC(=O)c3cnc4ccccc4n3)C(=O)N[C@H](C)C(=O)N(C)[C@@H]1C(=O)N(C)[C@H](C(C)C)C(=O)OC[C@H](NC(=O)c1cnc3ccccc3n1)C(=O)N[C@H](C)C(=O)N2C`, the Potency in assay [1] is 0.0611 µM (active); in assay [2] it was 0.0109 µM (active); in assay [3], 0.0061 µM (active); in assay [4] it was 0.0172 µM (active).

In the case of `COc1cc2oc(=O)ccc2cc1[C@H](O)[C@@H](O)C(C)(C)O`, the Potency result in assay [1], in assay [2], in assay [3] and in assay [4] was “inactive” each time.

Consider `COC(=O)c1cc2c([nH]c3ccccc32)c(C)n1`, for which the Potency entry in assay [1], in assay [2], in assay [3] and in assay [4] was “inactive” in each case.

With `CCCCCCCC/C=C/CCCOC(C)=O`, the Potency entry in assay [1], in assay [2], in assay [3] and in assay [4] was “inactive” each time.

On to `C=CC(C)=CCC=C(C)C`, for which the Potency entry in assay [1], in assay [2], in assay [3] and in assay [4] was “inactive” in each case.

Take `CC(=O)OC[C@]12CCC(C)=C[C@H]1O[C@@H]1[C@H](O)[C@@H](OC(C)=O)[C@@]2(C)[C@]12CO2`: the Potency entry in assay [1], in assay [2], in assay [3] and in assay [4] was “inactive” throughout.

For the compound `CC1=CC(=O)OC2CC3OC4C[C@@H](C)C5OC6CC7O[C@]8(C)C/C=C\C9OC%10CC%11OC(CC(C)CO)CC(O)[C@]%11(C)OC%10CC9OC8C[C@]7(C)O[C@]6(C)CCC5OC4C[C@]3(C)OC12` (stereo not given in full), the Potency result in assay [1], in assay [2], in assay [3] and in assay [4] was “inactive” each time.

As for `Cc1cc(O)cc(O[C@H]2OC(CO)[C@H](O)[C@@H](O)[C@H]2O)c1` (stereo not given in full), the Potency entry in assay [1], in assay [2], in assay [3] and in assay [4] was “inactive” throughout.

As to `COc1cc(C(=O)O)ccc1O`, the Potency entry in assay [1], in assay [2], in assay [3] and in assay [4] was “inactive” in each case.

Regarding `CC[C@H](C)/C=C(C)/C=C/C(=O)Cc1cc(O)c(C)c(O)c1C=O`, the Potency result in assay [1], in assay [2], in assay [3] and in assay [4] was “inactive” in each case.

Consider `CCNC(=O)Nc1ccc(-c2nc3c(c(N4CCOC[C@H]4C)n2)CCN(C2COC2)C3)cc1`, for which the Potency in assay [1] is 1.93 µM (active); in assay [2] it was 1.37 µM (active); in assay [3], 3.06 µM (active); in assay [4] it was 1.53 µM (active).

Consider `O=C(NC[C@H](O)c1ccccc1)c1ccccc1`, for which the Potency entry in assay [1], in assay [2], in assay [3] and in assay [4] was “inactive” in each case.

As to `O=C(O)C=C(Br)Br`, the Potency entry in assay [1], in assay [2], in assay [3] and in assay [4] was “inactive” each time.

As for `O=C1CCCCCCCCCCCCCCO1`, the Potency entry in assay [1], in assay [2], in assay [3] and in assay [4] was “inactive” in each case.

In the case of `CC(Cc1c[nH]c2ccccc12)C(=O)O` (stereo not given), the Potency entry in assay [1], in assay [2], in assay [3] and in assay [4] was “inactive” throughout.

For `CC(=O)c1ccc(-c2cccs2)s1`, the Potency result in assay [1], in assay [2], in assay [3] and in assay [4] was “inactive” each time.

As for `Cc1c(O[C@@H]2O[C@H](CO)[C@@H](O)[C@H](O)[C@H]2O)c(CO)c(O[C@@H]2O[C@H](CO)[C@@H](O)[C@H](O)[C@H]2O)c2c1O[C@@H](c1ccccc1)C[C@@H]2O`, the Potency entry in assay [1], in assay [2], in assay [3] and in assay [4] was “inactive” throughout.

With `Cc1ccnc(N)c1`, the Potency result in assay [1], in assay [2], in assay [3] and in assay [4] was “inactive” each time.

As to `CC[C@@H](O)C[C@H]1CCC[C@@]2(C[C@@H]3OC(=O)/C=C/[C@@](C)(O)[C@@H](O)[C@H](C)[C@@H](O)[C@H](OC4CCC(N(C)C)C(C)O4)[C@@H](O)[C@](C)(O)CCCCC/C=C/[C@@H]4CC(C)(C)O[C@@]4(O)C[C@H](O2)[C@H]3C)O1` (stereo not given in full), the Potency entry in assay [1], in assay [2], in assay [3] and in assay [4] was “inactive” throughout.

Consider `CCC(C)C(=O)OCCc1ccccc1` (stereo not given), for which the Potency entry in assay [1], in assay [2], in assay [3] and in assay [4] was “inactive” each time.

Consider `COc1ccc([C@H]2Cc3cccc(O)c3C(=O)O2)cc1O`, for which the Potency result in assay [1], in assay [2], in assay [3] and in assay [4] was “inactive” each time.

For `CCOC(=O)c1c(C)nc(C)c(C(=O)OCC)c1-c1ccccc1`, the Potency entry in assay [1], in assay [2], in assay [3] and in assay [4] was “inactive” in each case.

As for `CC(=O)O[C@H]1C2[C@@H](OC(=O)Cc3ccccc3)[C@@H](C)C[C@]2(OC(C)=O)C(=O)/C(C)=C/[C@@H]2[C@H](CC[C@@]13CO3)C2(C)C` (stereo not given in full), the Potency entry in assay [1], in assay [2], in assay [3] and in assay [4] was “inactive” in each case.

For `COc1c(O)ccc2c1-c1c3c(cc4c1C(C2)N(C)CC4)OCO3` (stereo not given), the Potency result in assay [1], in assay [2], in assay [3] and in assay [4] was “inactive” throughout.

Consider `COc1ccc(C(=O)OC2CC3CC[C@H](C2)N3C(C)=O)cc1OC` (stereo not given in full), for which the Potency entry in assay [1], in assay [2], in assay [3] and in assay [4] was “inactive” throughout.

For the origin of these results see PubChem BioAssay (NCATS).
